# High-throughput results (PubChem BioAssay)
# Many of the other results were omitted from the sample, so hits are more common in it than they were.
# Dicer inh – inhibitors of Dicer pre-microRNA processing, primary screen, biochemical, cat-ELCCA, chemiluminescence | Endoribonuclease Dicer (Homo sapiens), Q9UPY3 | cat-ELCCA pre-miR-21 Dicer processing; stronger effect = higher value | z-score at 25 µM | 47,000 compounds, 6% hits | AID 1347074, 2019; in the data active = z-score above about 3, passing the limit was not always enough;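 note: plate controls were vehicle for no effect and no enzyme for full effect; higher signal means more uncleaved substrate so more Dicer inhibition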
# Active calls of the source: *.
SMILES,Dicer inh
c1ccc(-c2nc3c4c5c(sc4ncn3n2)CCCC5)cc1,1.2
COc1ccc(C2CC(=O)c3cnc(N4CCN(Cc5ccc6c(c5)OCO6)CC4)nc3C2)cc1 (configuration not stated),1
Nc1ccc(-c2nc3ccc(-c4nc5ccccc5o4)cc3[nH]2)cc1,6.5*
C=CCNC(=O)c1cnn2c(C(F)F)cc(-c3ccc(C)cc3)nc12,2.9
CCOC(=O)NNC(=S)Nc1cccc(C(F)(F)F)c1,-0.65
N#C/C(=C\NCc1cc(C(F)(F)F)cc(C(F)(F)F)c1)S(=O)(=O)c1ccc(Cl)c(Cl)c1,-1.7
Cc1nc(N2CCN(c3ccccc3)CC2)nc2c1C(=O)CC(C)C2 (configuration not stated),0.21
Cc1ccc(-c2nc(N)sc2C)cc1,0.07
CCCCN1Cc2c(nc3cc(C(C)(C)C)[nH]n3c2=O)C1=O,-2.9
O=C1NC(=O)C(Nc2cccc(Cl)c2)S1 (configuration not stated),0.87
CCc1nc(N)nc2c1C(=O)CC(C)(C)C2,-2.8
COC(=O)c1sccc1Oc1ccc(C(F)(F)F)cc1NC(=O)NS(=O)(=O)c1ccc(C)cc1,-0.3
Oc1ccc2ccccc2c1CN1CCc2ccccc2C1,3.6*
COc1ccccc1-c1cc(C(=O)O)c2ccccc2n1,-0.51
COC(=O)C1=C(C)NC(C)=C(C(=O)OC)C1c1ccccc1[N+](=O)[O-],11*
O=C(Oc1c(-c2ccccc2)c(=O)n2c3c(cccc13)CC2)c1cccs1,4*
CCOC(=O)CCc1c(C(=O)OCC)[nH]c2ccccc12,0.64
Cc1ccc(-n2c(=O)[nH]c3c(sc4nc(C)cc(C)c43)c2=O)cc1,3.4*
CSc1ssc(=Nc2ccc(C)c(Cl)c2)c1-c1ccccc1,-0.32
O=C1OC(c2cccnc2Oc2ccc(Cl)cc2)=N/C1=C\c1ccc(Cl)cc1,-0.82
O=[N+]([O-])c1c(Nc2cccc(C(F)(F)F)c2)ncnc1Nc1cccc(C(F)(F)F)c1,-0.15
O=C(Nc1nc2c(-c3ccccc3)c(C(F)(F)F)sc2s1)c1ccc(Cl)cc1,0.43
COc1cccc(C2Nc3ccc(C)cc3-c3cc(C)nn32)c1OC (configuration not stated),1.9
N#C/C(=N\OS(=O)(=O)c1ccc(Cl)c(Cl)c1)c1c(Cl)cccc1Cl,-0.19
CC(C)(C)c1ccc(NC(=O)Nc2nnc(C3CC3)s2)cc1,0.08
SMILES,Dicer inh
O=C1NCCN1CCNS(=O)(=O)c1ccc(S(=O)(=O)c2ccccc2)s1,-0.11
N#Cc1c(Cl)cccc1NC1CCCCNC1=O (configuration not stated),0.47
CCOC(=O)c1ccc(-n2cccc2)cc1,-0.67
COc1ccc(OC)c(C2C(C(=O)OCCOc3ccccc3)=C(C)NC3=C2C(=O)CC(C)(C)C3)c1 (configuration not stated),0.9
CC1=CC(C)(C)Nc2ccc(OC(=O)COc3ccccc3Cl)cc21,2.9
COC(=O)c1ccc(S(=O)(=O)N2CCC(O)(c3ccc(Cl)cc3)CC2)n1C,0.79
CC(C)(C)NNC(=S)Nc1ccc(Cl)c(Cl)c1,1.8
c1csc(-c2nnc(N3CCOCC3)c3ccccc23)c1,0.89
CCS(=O)(=O)N1CCN(CC2CC=CCC2)CC1 (configuration not stated),3.7*
COCCCNC(=S)N/N=C/c1ccc(O)cc1O,-2.7
Cc1onc(-c2c(Cl)cccc2Cl)c1NC(=O)c1c(-c2c(Cl)cccc2Cl)noc1C,0.05
Cc1ccnc(NC(c2ccc(N(C)C)cc2)c2ccc3cccnc3c2O)c1 (configuration not stated),6.3
Cc1ccc(NC(=O)NN2CC(=O)N(c3ccccc3F)CC2=O)cc1,4.8*
Cc1ccc(NC(=S)Nc2ccc(C)cc2C)c(C)c1,0.92
CC(=O)c1sc2nc(C(F)(F)F)nn2c1C,0.35
COc1ccccc1C1C(C(=O)OCC2CCCO2)=C(C)NC2=C1C(=O)CC(C)(C)C2 (configuration not stated),0.12
CSc1nc(N/C=C(/C#N)C(=O)C2CC2)nc(N(C)C)n1,-2.5
CCNc1nc(SCC(=O)OCC)nc2sc3c(c12)CCC(C)C3 (configuration not stated),-1.1
O=C(O)c1ccc2c(=O)n3c4ccccc4nc3c3ccc(C(=O)O)c1c23,3.1*
Oc1ccc2ncccc2c1C(Nc1ccccn1)c1ccccc1F (configuration not stated),1.4
O=C(NC(=O)c1ccc(C(F)(F)F)cc1)NN1CCCCCC1,-2.5
CC1=C(C(=O)OC(C)C)C(c2ccc(F)c(Br)c2)CC(=O)N1 (configuration not stated),0.6
O=S(=O)(c1ccc(Cl)cc1)N1CCSCC1,0.73
O=C(NCCc1ccncc1)NC(=O)c1c(Cl)cccc1Cl,-0.66
COc1ccc(NC(CC(=O)C2CC2)c2ccccc2)cc1 (configuration not stated),-1.4
SMILES,Dicer inh
CC(C)CC(C(=O)O)N1C(=O)C2CC=C(Cl)CC2C1=O (configuration not stated),-0.93
COc1ccccc1Nc1n[nH]c(C)c1[N+](=O)[O-],1.9
CC(C)c1ccc(C2c3c(oc4ccc(F)cc4c3=O)C(=O)N2CCCN2CCOCC2)cc1 (configuration not stated),0.8
CCNc1nc(-c2ccccc2)cs1,3.3*
CC(C)(C)c1ccc(NC(=O)NC2CCCc3ccccc32)cc1 (configuration not stated),1.4
COc1cc(CCC(C)NCc2ccccc2)ccc1O (configuration not stated),-1.2
CCOC(=O)c1c(C)n(-c2ccc(N(C)C)cc2)c2ccc(O)cc12,6.6*
O=c1c2ccccc2cnn1-c1ccc2ccccc2c1,-1.2
COc1ccc(S(=O)(=O)NCCCC(=O)O)cc1,3.1*
c1ccc(-c2nnc3c4cnn(-c5ccccc5)c4ncn23)cc1,3.1*
CN(C)CCCNCc1cccn1C,3.1*
CCO/C=C1/SC(=S)N(c2ccc(C)cc2C)C1=O,-0.96
COC(=O)c1[nH]c2ccccc2c1C(=O)OC,-1.2
CC(=O)Nc1nc2c(s1)Cc1ccccc1-2,-1.3
Cc1nc(C)c(-c2ccn(C(=O)Nc3ccc(Cl)cc3)n2)s1,0.95
CCCOC1C=CC(Oc2nc(NCC)cc(N(C)C)n2)=NN1 (configuration not stated),0.15
Cc1ccc(C(=O)/C=C/Sc2ccccn2)cc1,0.72
CC(C)(C)C(=O)O/N=C(\N)COc1ccc(Cl)cc1Cl,-2.7
Cc1cc(Oc2ccc(C(F)(F)F)cc2NS(C)(=O)=O)cc(C)c1Cl,-0.2
O=C(O)Cn1c2ccccc2c2nc3ccccc3nc21,-1.6
FC(F)(F)c1csc(Nc2ccc(Cl)c(Cl)c2)n1,0.44
CC1=CC(C)(C)Nc2ccc(OC(=O)c3ccccc3)cc21,2.1
NC(=O)C1(N2CCCCC2)CCN(C2CC(=O)N(c3cccc(Cl)c3)C2=O)CC1 (configuration not stated),1.2
CN(C)c1cccc2c(S(=O)(=O)Nc3ccccc3)cccc12,-0.34
S=C(NNc1ccccc1)c1ccccc1,5.2*
Cc1ccc(C(C)C)c(OCCCN2C(=O)C(=O)c3cccc(C)c32)c1,0.44
CC1(C)COC(c2ccccc2COC(=O)c2ccc(C(C)(C)C)cc2)=N1,-0.15
O=S1(=O)CC(O)C(S(=O)(=O)Cc2ccc(Cl)cc2)C1 (configuration not stated),0.55
CCOC(=O)c1cc(S(=O)(=O)C(C)C)c(SC)s1,3.8*
